We go through 70 compounds from PubChem BioAssay AID504882 (Broad Institute, 2011).

The whole screen tested about 1,200 compounds, of which about 290 (24%) were called active. Another 9% or so got no clear call; they are omitted. How the calls were made is not given here. The list is a sample of the results. Results with a measured potency or affinity are listed apart.

The test is described as follows: cytotoxicity in EBV lymphoblastoid cells, dose response, cytotoxicity control, cell-based, plate reader, cherry-picks, set 2 (AID 504882). The settings on record: EBV lymphoblastoid cells (LCL) viability; series mostly up to 19.5 µM.
`N=C1S/C(=C\c2ccccc2)C(=O)N1c1ccc(F)cc1`: the compound was classed as inactive.
As for `CCC(=O)OC1c2ccccc2C(=O)N1Cc1ccccc1` (stereo not given), the call was inactive.
Regarding `CC(=O)/C=C/c1ccccc1O`, the result was inactive.
For the compound `CNc1ccc(Br)cc(C(=O)/C=C/c2cc(OC)ccc2OC)c1=O`, the compound was called inactive.
As for `CNc1ccc(Br)cc(C(=O)/C=C/c2cccc(OC)c2)c1=O`, the entry is “inactive”.
On to `COC(=O)C1=C(C)N(CCCC(=O)O)C(=O)NC1c1cccc(Cl)c1Cl` (stereo not given), for which the compound was classed as inactive.
As for `O=C(CSc1nnc(NC(=O)c2ccc3c(c2)OCO3)s1)NCc1ccco1`, the entry is “inactive”.
As to `CCOc1ccc(C(=O)Nc2nnc(SCC(=O)NCC3CCCO3)s2)cc1` (stereo not given), the compound was called inactive.
For the compound `COc1ccc(C(=O)OCC(=O)c2c[nH]c3ccccc23)cc1OC`, the compound was called inactive.
On to `O=C1NC(=O)/C(=C\c2ccc(OCc3cccc(C(=O)O)c3)c(Cl)c2)N1`, for which the outcome was inactive.
As to `O=C(CN(Cc1cccs1)C(=O)CNS(=O)(=O)c1ccccc1)NCc1ccco1`, the result was inactive.
Consider `Cc1ccc(S(=O)(=O)N2CCN(C(=O)CSc3nnnn3C)C2)cc1`, for which the call was inactive.
Turning to `O=C(O)/C=C/c1ccc(Cn2ccnc2)cc1`, the call was inactive.
`Cc1ccccc1NC(=O)CN1C(=O)S/C(=C\c2cccn2-c2cccc(C(=O)O)c2)C1=O`: the compound was called inactive.
As for `CC(C)[C@H](N[C@@H](C)c1ccccc1)c1c(O)ccc2ccccc12`, the compound was classed as inactive.
With `O=C(C1CC1)N1N=C(c2ccc(Br)cc2)CC1(O)C(F)(F)F` (stereo not given), the call was inactive.
As for `CN1CCN(CCOc2ccc(Cc3ccccc3)cc2)CC1`, the entry is “inactive”; as for `CN(C)S(=O)(=O)c1ccc(Cl)c(C(=O)NCCNC(=O)c2cc(S(=O)(=O)N(C)C)ccc2Cl)c1`, “inactive”; as for `CCCc1cc(=O)c2c(O)ccc(OC)c2o1`, “inactive”.
For `O=c1cc(C2CCCCC2)[nH]c(=O)[nH]1`, the compound was called inactive.
`CC(=O)OCC(=O)[C@@]1(O)CC[C@H]2[C@@H]3CCC4=CC(=O)CC[C@]4(C)[C@H]3[C@@H](O)C[C@@]21C`: the outcome was inactive.
With `O=C(CN1CCN(S(=O)(=O)c2ccc(F)cc2)CC1)Nc1cccc(C(F)(F)F)c1`, the compound was classed as inactive.
In the case of `O=C(/C=C/Nc1cccc(C(F)(F)F)c1)C(F)(F)F`, the result was inactive.
As for `O=C(c1ccco1)N1CCN(S(=O)(=O)/C=C/c2ccccc2)CC1`, the entry is “inactive”; as for `O=C(Nc1ncccc1O)c1ccc(S(=O)(=O)NCc2ccco2)cc1`, “inactive”; as for `CCOC(=O)C1=C(C)N(C)C(=O)NC1c1ccccc1OC` (stereo not given), “inactive”.
As for `Cc1cc(=S)[nH]c2ccccc12`, the entry is “inactive”.
With `CC(=O)Oc1ccc(C(=O)Nc2cccnc2)cc1`, the compound was classed as inactive.
`CC(C)CCNC(=O)C1CCN(S(=O)(=O)c2ccc3c(c2)CC(C)N3C(=O)C2CC2)CC1` (stereo not given): the outcome was inactive.
As for `Cc1ccc2c(c1)N(CC(=O)N1CCCC1)C(=O)c1cccnc1O2`, the compound was called inactive.
Turning to `Cc1ccc(S(=O)(=O)N[C@H](C(=O)N2CCC(C(=O)N[C@@H](CC(=O)O)C(=O)O)CC2)C(C)C)cc1`, the compound was called inactive.
As to `Cc1ccc(C(=O)Nc2ccc3c(c2)OCCO3)cc1`, the compound was called inactive.
Next, `Cc1ccc(NC(=O)c2ccc3c(c2)OCCO3)nc1`: “inactive”; `COc1ccc(OC)c(NC(=O)COC(=O)COc2ccc(Nc3ccccc3)cc2)c1`: “inactive”; `Cc1cc(C)c(S(=O)(=O)N2CCN(C(=O)c3ccccc3OCc3c(C)noc3C)CC2)c(C)c1`: “inactive”.
Turning to `O=C(NCc1ccccc1Cl)C1CCCN1S(=O)(=O)c1ccc(F)cc1` (stereo not given), the result was inactive.
As for `Cc1ccc(/C=C/c2nc3ccccc3s2)s1`, the entry is “inactive”.
As for `COc1ccc(C=NNc2nc3ccccc3s2)cc1`, the entry is “inactive”.
`N/C(=N\OC(=O)c1ccccc1)c1ccccn1`: the compound was called inactive.
Next, `C[C@@H]1CN([C@@H](C)CO)S(=O)(=O)c2ccc(/C=C/c3ccccc3)cc2O[C@@H]1CN(C)Cc1ccc(C(=O)O)cc1`: “inactive”; `O=C(NC1=NCCS1)c1cc2ccccc2o1`: “inactive”; `COc1ccc(C(=O)Nc2nnc(SCC(=O)NC3CC3)s2)cc1`: “inactive”.
Regarding `c1ccc(-c2cn3c4c(sc3n2)CCCC4)cc1`, the compound was called inactive.
Turning to `Cc1cc(C)n2nc(CC(=O)NC3CCCCCC3)nc2n1`, the outcome was inactive.
As for `Cc1nc(SCC(=O)c2cccc([N+](=O)[O-])c2)n[nH]1`, the entry is “inactive”.
Regarding `COc1ccc2cc3c(N)nn(C(=O)c4cccc([N+](=O)[O-])c4)c3nc2c1`, the call was inactive.
As for `CCn1c(SC(C)C)nnc1-c1c[nH]c2ccccc12`, the entry is “inactive”; as for `CC(=O)c1cccc(NC(=O)Nc2ccc(C(=O)N3CCOCC3)cc2)c1`, “inactive”.
For `COc1ccc(-c2csc(Nc3cccc(C)n3)n2)cc1OC`, the call was inactive.
Next, `CC[C@]1(C(=O)OC)[C@H]2C(=O)N(Cc3ccccc3)C(=O)[C@H]2[C@H]2CN=C(SCc3ccc(C#N)cc3)N21`: “inactive”.
In the case of `COc1ccc(CN2C(=O)c3cccnc3C2Nc2cc(Cl)ccc2OC)cc1` (stereo not given), the compound was called inactive.
For the compound `Clc1ccc(-c2cn3nc4c(nc3n2)CCCC4)cc1`, the compound was classed as inactive.
On to `COCCn1c(SCCN2CCOCC2)nc2c1c(=O)[nH]c(=O)n2C`, for which the result was inactive.
As for `COc1cc2nc(N3CCN(C(=O)C4CCCO4)CC3)nc(N)c2cc1OC` (stereo not given), the entry is “inactive”; as for `O=C(Nc1ccc2c(c1)C(=O)OC2)c1ccc(C(F)(F)F)cc1`, “inactive”; as for `C/C(=N\Nc1ccc(C(F)(F)F)cc1[N+](=O)[O-])C(C)C`, “inactive”.
For `COC(=O)c1ccc2nc(-c3cccc(N)c3)cn2c1`, the compound was classed as inactive.
In the case of `CCOC(=O)Nc1ccc2c(c1)N(C(=O)CN(C)C)c1ccccc1CC2`, the outcome was inactive.
As for `COc1ccc(-c2nc(C)ncc2-c2ccccc2)c(O)c1`, the compound was called inactive.
For `c1ccc(OCCSc2nnc3sc4ccccc4n23)cc1`, the compound was classed as inactive.
Next, `COc1ccc(N2C(=O)C(=O)/C(=C(/O)c3ccc(C)cc3)C2c2cccnc2)cc1` (stereo not given): “inactive”; `O=C1CCCCC1Sc1nnc(-c2ccc3c(c2)OCO3)o1` (stereo not given): “inactive”; `COc1ccc(NC(=O)NCCN2CCc3ccccc3C2)cc1`: “inactive”.
Take `COc1ccc(NC(=O)c2cc3ccccc3oc2=O)cc1`: the outcome was inactive.
For `N#Cc1c(NC(=O)CCCC(=O)O)sc2c1CCCCC2`, the compound was called inactive.
For `COC(=O)c1c(NC(=O)c2nn(C)cc2Cl)sc2c1CCCC2`, the result was inactive.
`NC(=O)c1sc2nc3c(c(-c4ccccc4)c2c1N)CCC3`: the compound was called inactive.
Next, `Cc1ccc(NC(=O)NNS(=O)(=O)c2ccc(Br)cc2)cc1`: “inactive”.
For `O=C(CSc1nc2ccccc2c(=O)n1CCCN1CCOCC1)Nc1ccc(Br)cc1`, the compound was classed as inactive.
For `CC(C)(C)c1ccc(C(=O)N2CCC(=O)N(C(CO)Cc3ccccc3)CC2)cc1` (stereo not given), the outcome was inactive.
